Whole data set: some 16,000 sequences, median “rpm ratio (pull-down/input)” near 0.5, cut for the highest 2% near 5.5. The sample holds the highest values, similar sequences and a random draw of the others, so the mix is not that of the screen.
target: T1, MBP-FoxP3dN (Mus musculus, UniProt Q99JB6 188-423); test: PD-seq (MBP pull-down with sequencing); 20 mM Tris-HCl pH 7.5, 100 mM NaCl, 1.5 mM MgCl2, 0.4 uM protein, 0.1 uM dsDNA library, 30 min, room temperature, amylose pull-down; high values mean tight binding; settings: protein: recombinant; tags: His6-MBP; chain copies: 2; dsDNA, one strand shown
T1 sequence: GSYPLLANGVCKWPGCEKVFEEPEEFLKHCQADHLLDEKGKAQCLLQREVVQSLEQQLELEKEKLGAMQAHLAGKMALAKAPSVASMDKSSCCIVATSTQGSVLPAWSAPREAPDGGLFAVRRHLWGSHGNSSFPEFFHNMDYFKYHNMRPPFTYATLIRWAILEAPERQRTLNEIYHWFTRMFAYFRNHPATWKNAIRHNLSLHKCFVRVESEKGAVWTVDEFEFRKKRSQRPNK
Outline: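 A fragment of mouse FoxP3 or FoxP1 without its N-terminus, carrying a His6-MBP tag and produced in E. coli, was combined at 0.4 µM with a 0.1 µM degenerate double-stranded DNA library filled in with Klenow. The mixture sat for 30 min at room temperature in Tris pH 7.5 buffer containing NaCl and MgCl2. Protein–DNA complexes were captured on amylose resin, washed three times, and the DNA was freed with proteinase K, barcoded by PCR and sequenced on Illumina. Binding is expressed as reads-per-million enrichment of pull-down over input, with replicates pooled.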

Sequence | binding signal
GATGATTGTTCTCCCAGCTGATGAATTCACGCTTTCGAGTAAACAAATTTTCCTAATCTTTCTGTTCAAGCGCCATCTAC | 1.11 RPM ratio (pull-down/input)
GATGATTGTTCTCCCAGCTGATGAATTGGTTTCCTCGAGTAAACAAATTTTCCTAATCTTTCTGTTCAAGCGCCATCTAC | 1.54 RPM ratio (pull-down/input)
GATGATTGTTCTCCCAGCTGATGAATTTCTTGCCTCGAGTAAACAAATTTTCCTAATCTTTCTGTTCAAGCGCCATCTAC | 0.494 RPM ratio (pull-down/input)
GATGATTGTTCTCCCAGCTGATGAATTTTGCGCCTCGAGTAAACAAATTTTCCTAATCTTTCTGTTCAAGCGCCATCTAC | 2.67 RPM ratio (pull-down/input)
GATGATTGTTCTCCCAGCTGATGAATTCCAGCTGTCGAGTAAACAAATTTTCCTAATCTTTCTGTTCAAGCGCCATCTAC | 0.355 RPM ratio (pull-down/input)
GATGATTGTTCTCCCAGCTGATGAATTTAGCCCATCGAGTAAACAAATTTTCCTAATCTTTCTGTTCAAGCGCCATCTAC | 1.28 RPM ratio (pull-down/input)
GATGATTGTTCTCCCAGCTGATGAATTGCTCACATCGAGTAAACAAATTTTCCTAATCTTTCTGTTCAAGCGCCATCTAC | 0.686 RPM ratio (pull-down/input)
GATGATTGTTCTCCCAGCTGATGAATTTTTTTTTTCGAGTAAACAAATTTTCCTAATCTTTCTGTTCAAGCGCCATCTAC | 0.217 RPM ratio (pull-down/input)
GATGATTGTTCTCCCAGCTGATGAATTGTCGTAGTCGAGTAAACAAATTTTCCTAATCTTTCTGTTCAAGCGCCATCTAC | 0.56 RPM ratio (pull-down/input)
GATGATTGTTCTCCCAGCTGATGAATTGTGTTGGTCGAGTAAACAAATTTTCCTAATCTTTCTGTTCAAGCGCCATCTAC | 6.68 RPM ratio (pull-down/input)
GATGATTGTTCTCCCAGCTGATGAATTGCTTGGGTCGAGTAAACAAATTTTCCTAATCTTTCTGTTCAAGCGCCATCTAC | 0.775 RPM ratio (pull-down/input)
GATGATTGTTCTCCCAGCTGATGAATTTCTTTTGTCGAGTAAACAAATTTTCCTAATCTTTCTGTTCAAGCGCCATCTAC | 1.65 RPM ratio (pull-down/input)
GATGATTGTTCTCCCAGCTGATGAATTCCTACGGTCGAGTAAACAAATTTTCCTAATCTTTCTGTTCAAGCGCCATCTAC | 0.213 RPM ratio (pull-down/input)
GATGATTGTTCTCCCAGCTGATGAATTCCGCCTTTCGAGTAAACAAATTTTCCTAATCTTTCTGTTCAAGCGCCATCTAC | 5.55 RPM ratio (pull-down/input)
GATGATTGTTCTCCCAGCTGATGAATTTGGTTATTCGAGTAAACAAATTTTCCTAATCTTTCTGTTCAAGCGCCATCTAC | 3.56 RPM ratio (pull-down/input)
GATGATTGTTCTCCCAGCTGATGAATTCGTCACGTCGAGTAAACAAATTTTCCTAATCTTTCTGTTCAAGCGCCATCTAC | 1.77 RPM ratio (pull-down/input)
GATGATTGTTCTCCCAGCTGATGAATTTTCTTTATCGAGTAAACAAATTTTCCTAATCTTTCTGTTCAAGCGCCATCTAC | 1.27 RPM ratio (pull-down/input)

Sequence | binding signal
GATGATTGTTCTCCCAGCTGATGAATTTTAAGCATCGAGTAAACAAATTTTCCTAATCTTTCTGTTCAAGCGCCATCTAC | 0.881 RPM ratio (pull-down/input)
GATGATTGTTCTCCCAGCTGATGAATTATTTATTTCGAGTAAACAAATTTTCCTAATCTTTCTGTTCAAGCGCCATCTAC | 2.74 RPM ratio (pull-down/input)
GATGATTGTTCTCCCAGCTGATGAATTTTTGTACTCGAGTAAACAAATTTTCCTAATCTTTCTGTTCAAGCGCCATCTAC | 0.489 RPM ratio (pull-down/input)
GATGATTGTTCTCCCAGCTGATGAATTTTTAGCCTCGAGTAAACAAATTTTCCTAATCTTTCTGTTCAAGCGCCATCTAC | 0.414 RPM ratio (pull-down/input)
GATGATTGTTCTCCCAGCTGATGAATTGTGCATCTCGAGTAAACAAATTTTCCTAATCTTTCTGTTCAAGCGCCATCTAC | 8.03 RPM ratio (pull-down/input)
GATGATTGTTCTCCCAGCTGATGAATTCCGTGCCTCGAGTAAACAAATTTTCCTAATCTTTCTGTTCAAGCGCCATCTAC | 0.796 RPM ratio (pull-down/input)
GATGATTGTTCTCCCAGCTGATGAATTCGCAATTTCGAGTAAACAAATTTTCCTAATCTTTCTGTTCAAGCGCCATCTAC | 1.92 RPM ratio (pull-down/input)
GATGATTGTTCTCCCAGCTGATGAATTCGGCATTTCGAGTAAACAAATTTTCCTAATCTTTCTGTTCAAGCGCCATCTAC | 5.91 RPM ratio (pull-down/input)
GATGATTGTTCTCCCAGCTGATGAATTTATTGTCTCGAGTAAACAAATTTTCCTAATCTTTCTGTTCAAGCGCCATCTAC | 6.72 RPM ratio (pull-down/input)
GATGATTGTTCTCCCAGCTGATGAATTCTTTTGGTCGAGTAAACAAATTTTCCTAATCTTTCTGTTCAAGCGCCATCTAC | 0.31 RPM ratio (pull-down/input)
GATGATTGTTCTCCCAGCTGATGAATTGTTTTAGTCGAGTAAACAAATTTTCCTAATCTTTCTGTTCAAGCGCCATCTAC | 1.21 RPM ratio (pull-down/input)
GATGATTGTTCTCCCAGCTGATGAATTGCTGCACTCGAGTAAACAAATTTTCCTAATCTTTCTGTTCAAGCGCCATCTAC | 1.03 RPM ratio (pull-down/input)
GATGATTGTTCTCCCAGCTGATGAATTGTTGCAATCGAGTAAACAAATTTTCCTAATCTTTCTGTTCAAGCGCCATCTAC | 5.54 RPM ratio (pull-down/input)
GATGATTGTTCTCCCAGCTGATGAATTCAATTGCTCGAGTAAACAAATTTTCCTAATCTTTCTGTTCAAGCGCCATCTAC | 2.31 RPM ratio (pull-down/input)
GATGATTGTTCTCCCAGCTGATGAATTGTAACCATCGAGTAAACAAATTTTCCTAATCTTTCTGTTCAAGCGCCATCTAC | 1.1 RPM ratio (pull-down/input)
GATGATTGTTCTCCCAGCTGATGAATTGGGGGCATCGAGTAAACAAATTTTCCTAATCTTTCTGTTCAAGCGCCATCTAC | 0.87 RPM ratio (pull-down/input)

From article PMC12820563, “FoxP3 forms a head-to-head dimer in vivo and stabilizes its multimerization on adjacent microsatellites”
